Source: PubChem BioAssay (NCATS)
“And” between values parts separate entries of the source, which are not always exact repeats. Equal values may be shown once. Inconclusive results are not listed. Values without a mark were called inactive. The source made the active and inactive calls. Calls follow the shape of the dose curve; as a rule, active = well fitted activation curve with a large enough effect in the signal ratio; inconclusive = small, poorly fitted or top-dose-only effect, or effect the other way, or a change in a side signal; inactive = flat fitted curve, though single readings scatter; the % refers to the signal ratio.

Assay: qHTS assay for small molecule agonists of the antioxidant response element (ARE) signaling pathway (AID 651741); as to activation: % of control where 0% means no effect
Conditions: HepG2 ARE-bla reporter, beta-lactamase FRET ratio, 16 h; series mostly up to 96 µM; activation: at the top concentration
Description: National Center for Advancing Translational Sciences [NCATS]
NIH Chemical Genomics Center [NCGC]
U.S. Environmental Protection Agency [EPA]
National Institutes of Environmental Health Sciences [NIEHS]
National Toxicology Program [NTP]
Oxidative stress has been implicated in the pathogenesis of a variety of diseases ranging from cancer to neurodegeneration. The antioxidant response element (ARE) signaling pathway plays an important role in the amelioration of oxidative stress. The CellSensor ARE-bla HepG2 cell line (Invitrogen) can be used for analyzing the Nrf2/antioxidant response signaling pathway. Nrf2 (NF-E2-related factor 2) and Nrf1 are transcription factors that bind to AREs and activate these genes. The CellSensor ARE-bla Hep G2 cell line contains a beta-lactamase reporter gene under control of the Antioxidant Response Element (ARE) stably integrated into HepG2 cells. The activation of the report gene under culture conditions can be detected by fluorescence intensity. This cell line can be used to screen chemicals in a 1536-well plate format and to identify agonists that induce oxidative stress.
The ARE-bla cells were dispensed at 2,000 cells/5 ul/well in 1536-well black wall/clear bottom plates using a Multidrop dispenser. After the assay plates were incubated at a 37 C/5% CO2 incubator for 5 hours, 23 nL of compounds dissolved in DMSO, positive controls or DMSO only was transferred to the assay plate by a pin tool. The plates were incubated at 37 C for 16 hours. After 1 uL of LiveBLAzer B/G FRET substrate was added using a Flying Reagent Dispenser, the plates were incubated at room temperature for 2 hours, and fluorescence intensity was measured by an Envision plate reader.
Potency is read from the fitted curve at half-maximal effect.

Row | Structure (SMILES) | activation [%] | Potency
1 | Cc1ccccc1 | 7.2 | –
2 | CC1=C2[C@@H]([C@H](C)CC[C@H]2/C=C(\C)C(=O)O)[C@H](O)C1 | 0.469 | –
3 | Nc1ccn([C@H]2CS[C@@H](CO)O2)c(=O)n1 | 0.771 | –
4 | CCCCC(CC)COC(=O)CC(C(=O)OCC(CC)CCCC)S(=O)(=O)O (stereo not drawn) | – | 43.3 µM (active)
5 | CCCCC/C=C\C/C=C\CCCCCCCC(=O)O | – | inactive
6 | IC(I)I | – | 68.6 µM (active)
7 | CC(O)CO (stereo not drawn) | – | inactive
8 | CCCCCCCC/C=C\CCCCCCCC(=O)O | – | inactive
9 | O=S(=O)(O)O | 8.81 | –
10 | CC(C)=O | -0.857 | –
11 | CCCCCCCC(=O)O | 1.08 | –
12 | CCOc1ccc2c(c1)C(C)=CC(C)(C)N2 | – | 27.3 µM (active)
13 | CC1=C(/C=C/C(C)=C/C=C/C(C)=C/CO)C(C)(C)CCC1 | – | 68.6 µM (active) and 42.2 µM (active)
